According to PubChem BioAssay AID651725 (National Center for Advancing Translational Sciences (NCATS), 2012):
Among all 360,000 compounds or so, about 2,000 (0.56%) were called active. Another 2% or so got no clear call; they are omitted. This excerpt belongs to a sample that is enriched for actives. Values without a mark were called inactive. Rule as the data show it: active = activity change below about -65%; inconclusive = mostly about -30% to -63%; inactive = weaker than that.

target: Homeobox protein SIX1 (Homo sapiens) + Protein phosphatase EYA2 (Homo sapiens) (UniProt Q15475+O00167); assay: qHTS Assay for Inhibitors of the Six1/Eya2 Interaction; settings: AlphaScreen GST-Six1/His-Eya2 binding, biochemical; hits give low values
Method in brief: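 Homogeneous AlphaScreen proximity assay pairing GST-Six1 with His-tagged Eya2 (added as 5X mix: 250 nM and 500 nM) in 50 mM Tris pH 8.0, 300 mM NaCl, 1 mM TCEP. Glutathione donor and nickel acceptor beads; 1 h, 37 °C, dark.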
% is scaled to controls: 0 for no effect and ±100 for the full control effect.

Sequence of Homeobox protein SIX1 (Homo sapiens) + Protein phosphatase EYA2 (Homo sapiens) (O00167 whole entry, looked up): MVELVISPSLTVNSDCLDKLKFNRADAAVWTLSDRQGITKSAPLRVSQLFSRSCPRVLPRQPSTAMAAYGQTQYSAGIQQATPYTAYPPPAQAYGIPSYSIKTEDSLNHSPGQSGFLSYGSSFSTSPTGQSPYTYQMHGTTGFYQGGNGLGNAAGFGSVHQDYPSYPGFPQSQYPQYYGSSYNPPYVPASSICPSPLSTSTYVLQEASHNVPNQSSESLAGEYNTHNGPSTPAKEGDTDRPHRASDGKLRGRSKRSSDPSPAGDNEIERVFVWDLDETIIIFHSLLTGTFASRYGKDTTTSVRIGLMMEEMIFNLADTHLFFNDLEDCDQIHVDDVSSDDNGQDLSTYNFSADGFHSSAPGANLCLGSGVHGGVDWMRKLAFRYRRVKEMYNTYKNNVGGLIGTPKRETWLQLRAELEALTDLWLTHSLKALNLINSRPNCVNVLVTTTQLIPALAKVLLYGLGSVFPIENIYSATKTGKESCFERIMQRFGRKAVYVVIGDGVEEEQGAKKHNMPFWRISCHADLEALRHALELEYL
Sequence of Homeobox protein SIX1 (Homo sapiens) + Protein phosphatase EYA2 (Homo sapiens) (Q15475 whole entry, looked up): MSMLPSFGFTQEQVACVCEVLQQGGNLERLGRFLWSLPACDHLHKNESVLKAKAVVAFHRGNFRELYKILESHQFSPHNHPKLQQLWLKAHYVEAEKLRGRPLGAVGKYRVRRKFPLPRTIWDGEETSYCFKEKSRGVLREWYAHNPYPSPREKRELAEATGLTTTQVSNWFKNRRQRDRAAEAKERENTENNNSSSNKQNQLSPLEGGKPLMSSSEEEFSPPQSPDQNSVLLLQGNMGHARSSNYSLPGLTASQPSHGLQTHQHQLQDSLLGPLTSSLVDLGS

| SMILES | activity change |
| --- | --- |
| CCCOc1ccc(Cc2c(O)nc(N)[nH]c2=O)cc1C | -5.12% |
| Cc1ccc(S(=O)(=O)c2cc3c(=O)n4cccc(C)c4nc3n(CCc3ccccc3)c2=N)cc1C | 0.223% |
| CC(=O)C[C@@H]1OC[C@H](CO)N1S(=O)(=O)c1ccc(C)cc1 | 7.41% |
| CCOc1cc(N2CCOCC2)c(OCC)cc1NC(=O)COc1cccc2cccnc12 | -66.8% (active) |
| CCCCCNC(=O)C1C(=O)Nc2ccccc2C(=O)N1C(C)(C)C (stereo not given) | 1.59% |
| CCCCCc1c(Cc2ccccc2)ncn1CCc1ccccc1OC | 7.11% |
| COc1ccc(C(=O)C(OP(=O)(OC)OC)c2ccccc2OC)cc1 (stereo not given) | 2.49% |
| CCCCOCCCNC(=O)C[C@@H]1C[C@@]2(C(=O)OCC)CCCC=C2N(CCC2=CCCCC2)C1=O | -13.6% |
| O=S(=O)(NCCOc1cccc2cccnc12)c1ccc(F)cc1 | 6.83% |
| COc1ccc(C(=O)Nc2c(N)nc(SCC(=O)Nc3ccc(C(C)=O)cc3)[nH]c2=O)cc1 | -14.2% |
| COCCNC(=O)C1C(=O)Nc2ccccc2C(=O)N1c1ccc2c(c1)OCCO2 (stereo not given) | 7.33% |
| C=CCn1c(COc2cccc3cccnc23)nnc1SCC(=O)OC | 0.499% |
| COc1ccc(CC(N)c2csc(NC(=O)Cc3ccccc3)n2)cc1 (stereo not given) | -12.1% |
| CC1(C(=O)Nc2ccc3c(c2)OCCO3)CSCC(=O)N1CCOc1ccccc1 (stereo not given) | -5.39% |
| Cc1c(Cl)c([N+](=O)[O-])nn1Cc1ccc(C(=O)N/N=C\c2cc(Cl)ccc2O)o1 | -71.9% (active) |
| Fc1ccccc1Cc1ccc(Cl)nn1 | 4.04% |
| O=S(=O)(c1ccc(F)cc1)N1CC=C(c2ccccc2)CC1 | 11.2% |
| CCOc1cc(N2CCOCC2)c(OCC)cc1NC(=O)c1ccc(C)s1 | -7.09% |
| CCOC(=O)[C@]12CCC=C1N(CCC1=CCCCC1)C(=O)[C@H](CC(=O)NCc1ccc(C)o1)C2 | -7.25% |
| COCCNC(=O)CSc1nc(N)c(NC(=O)c2ccco2)c(=O)[nH]1 | 2.42% |
| COC(=O)[C@]12CCCCC=C1N(Cc1ccc(Cl)cc1Cl)C(=O)[C@H](CC(=O)NCc1cccc3ccccc13)C2 | -10.1% |
| CCN(CC)CCOc1ccc2c(c1)C(=NNC(=O)c1ccccn1)c1cc(OCCN(CC)CC)ccc1-2 | -74.3% (active) |
| O=C(CCCO)N/N=C/c1cc(Br)ccc1O | -68.6% (active) |
| CCN(CC(=O)Nc1ccc(NC(C)=O)cc1)C(=O)C1CC(=O)N(c2ccc3c(c2)OCCO3)C1 (stereo not given) | -0.253% |
| NC(=O)C1CCN(C(=O)COc2cccc3cccnc23)CC1 | 8.87% |
